# Hits are enriched below; roughly 28% of the tested compounds scored in any of these assays.
# CYP2C9 inh – blocks human cytochrome P450 2C9; CYP2C9 Supersomes, luciferin-H conversion, luminescence; inhibition, % at 5 µM; hit rate 20% among 96,000;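 active = blocking of liver enzyme CYP2C9 beyond about 50% at 5 µM, limit read from the data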
# Pyk2 oligo antag – Pyk2 (human) oligomerization antagonism | Q14289 | Q293 cells, Pyk2 FERM NanoBiT luminescence; stronger effect = lower value | z-score (the deposit names both 25 µM and 10 µM) | hit rate 0.83% among 99,000 | AID 1347419;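 active = Z-score of -3 or lower, scaled per plate to the spread of control and sample wells; inactive = z-score above -3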;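 note: negative z-score means lost luminescence so less FERM oligomerization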
# CYP2C19 inhib – human CYP2C19 inhibition. CYP2C19 Supersomes, luciferin-H EGE luminescence, 30 min. inhibition, % at 5 µM. hit rate 21% among 96,000. AID 778;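 active = CYP2C19 inhibition above a set limit at 5 µM in the primary screen, cut at about 50% in these data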
# Target sequence (P33261 whole entry, looked up): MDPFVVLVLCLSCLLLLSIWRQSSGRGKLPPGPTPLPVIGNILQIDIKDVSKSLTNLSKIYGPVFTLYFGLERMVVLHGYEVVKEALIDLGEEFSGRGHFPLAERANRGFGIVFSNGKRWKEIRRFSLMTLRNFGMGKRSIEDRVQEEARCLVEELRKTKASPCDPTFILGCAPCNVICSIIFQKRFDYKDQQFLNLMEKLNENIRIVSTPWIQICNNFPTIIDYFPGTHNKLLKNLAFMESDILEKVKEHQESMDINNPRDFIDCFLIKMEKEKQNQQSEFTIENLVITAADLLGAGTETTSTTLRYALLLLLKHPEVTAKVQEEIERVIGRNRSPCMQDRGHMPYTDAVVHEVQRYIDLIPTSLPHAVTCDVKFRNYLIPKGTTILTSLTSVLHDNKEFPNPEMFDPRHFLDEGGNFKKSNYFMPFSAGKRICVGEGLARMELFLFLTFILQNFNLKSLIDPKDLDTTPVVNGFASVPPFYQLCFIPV
# CYP2C19 activ – activators of human cytochrome P450 2C19; activation factor at 5 µM; recombinant CYP2C19, luciferin-H EGE luminescence; stronger effect = higher value; 0 = fully inhibited enzyme, 1 = untreated enzyme; AID 1025; 96,000 tested, under 10 active; P33261;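 active = activation factor of at least 2 at 5 µM in the primary screen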
# CYP2C9 activ – increases human cytochrome P450 2C9 activity | hit rate 1.4% among 96,000 | activation factor at 5 µM | recombinant CYP2C9, luciferin-H conversion, luminescence; stronger effect = higher value; factor 1 = untreated enzyme, 0 = blocked | P11712;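 active = activation factor of 2 or more for CYP2C9 at a 5 µM dose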
# Hits are given with their value; - = inactive; . = not tested or not shown.
SMILES,CYP2C9 inh,Pyk2 oligo antag,CYP2C19 inhib,CYP2C19 activ,CYP2C9 activ
COc1ccc(N/C(=C(/C(Cl)=C(Cl)Cl)[N+](=O)[O-])n2nnc3ccccc32)cc1OC,-,.,-,-,-
CC(C)(O)C#Cc1ccccc1C(=O)NC(CC(N)=O)C(=O)O (stereo not drawn),-,-,-,-,-
CCC1CCCCN1c1nc(-c2cccc(OC)c2O)nc2ccccc12 (stereo not drawn),82.6,-,-,-,-
COc1ccc(-n2c(Cc3cccn3C)nnc2SCC(=O)Nc2ccc(C)c(Cl)c2)cc1,-,.,-,-,-
O=S(=O)(c1ccc(NC2CCCCC2)cc1)N1CCOCC1,-,-,-,-,-
O=C1CCCc2c1[nH]c1ccccc21,-,-,-,-,2.2
CC(=O)Nc1cc(C(F)(F)F)ccc1N1CCOCC1,-,-,-,-,-
CCCCn1c2c(c(=O)n(C)c1=O)C(c1ccc(OC)cc1)N1CCCCCC1=N2 (stereo not drawn),-,-,-,-,-
Cc1ccc(CN2CN(S(=O)(=O)c3cccs3)c3nc4ccccc4nc32)cc1,55.8,-,-,-,-
O=C(COc1ncnc2ccccc12)NCCCN1CCCC1=O,-,-,-,-,-
N#Cc1ccc(OCC(=O)NCCc2ccccn2)cc1,-,-,-,-,-
Cn1c(C(=O)OCC(=O)NCc2ccco2)cc2sccc21,-,-,-,-,-
CCCC1C(C(=O)OCC)=C(C)NC(C)=C1C(=O)OCC,68,-3.1,94,-,-
Clc1ccc(-c2nc3cnccn3c2Nc2ccc3c(c2)OCO3)cc1,82,.,87,-,-
O=C(OCc1cnc(Cl)s1)c1ccccc1Cl,-,-,77,-,-
CC(NS(=O)(=O)c1ccc(Br)cc1)C(c1cccs1)N1CCN(C)CC1 (stereo not drawn),-,.,100.4,-,-
Cc1ccc(C)c(NC(=S)NC(NC(=O)Cc2cccc3ccccc23)C(Cl)(Cl)Cl)c1 (stereo not drawn),-,-,-,-,-
Cc1ccc(C)c(N2CCN(C(=O)COc3cc(=O)n(C)c4ccccc34)CC2)c1,-,-,-,-,-
Cn1c(N2CCN(C(=O)Nc3ccc(C(F)(F)F)cc3)CC2)nc2ccccc21,-,-,-,-,-
CCOC(=O)c1ccc(NC(=O)C2CC2)cc1,-,-,78.7,-,-
Cc1cc(S(=O)(=O)Nc2ccccc2C)ccc1F,.,-,.,.,.
Cn1c(=O)c2c(SCc3ccccn3)nc(CC(C)(C)C)nc2n(C)c1=O,82.5,.,-,-,-
Cn1cnc2c1c(=O)n(CC(O)CO)c(=O)n2C (stereo not drawn),-,-,-,-,-
COc1ccc(OC)c(N2Cc3cc(C)c(C)cc3C2)c1,88.5,-,-,-,-
CCOC(=O)C1(c2ccccc2)NC(c2ccccc2C)C2C(=O)N(c3ccc4c(c3)OCO4)C(=O)C21 (stereo not drawn),.,-,.,.,.
SMILES,CYP2C9 inh,Pyk2 oligo antag,CYP2C19 inhib,CYP2C19 activ,CYP2C9 activ
Cc1cc(C)cc(N(CC(=O)NCc2ccco2)S(=O)(=O)c2c(C)noc2C)c1,67,.,82,-,-
Nn1c(Cc2ccccc2F)nnc1SCn1nnc2ccccc2c1=O,-,-,64,-,-
CCOC(=O)C1=C(C)OC(N)=C(C#N)C1c1cc(OC)c2c(c1)OCO2 (stereo not drawn),66,-,84,-,-
CC(NC(=O)Cc1cccs1)c1ccncc1 (stereo not drawn),66,-,64,-,-
Cc1ccccc1-c1noc(C2CCCCC2)n1,-,-,-,-,-
CCOc1ccc(NC(=O)C2CCC(N3C(=O)C4CC=CCC4C3=O)CC2)cc1 (stereo not drawn),52.3,-,52.2,-,-
c1ccc(-n2nnnc2NC2CCCCC2)cc1,-,-,-,-,-
CN(Cc1ccccc1)C(=O)CN(Cc1ccccc1)S(C)(=O)=O,.,-,.,.,.
Cc1nc2ncnn2c(Nc2ccc3c(c2)OCO3)c1Cc1ccccc1,-,-,72,-,-
COC(=O)c1ccc(CSc2nc3c(c(=O)n2-c2ccc(Br)cc2)SCC3)o1,92.0,-,90.4,-,-
CCOC(=O)Cn1c(=O)oc2cc(S(=O)(=O)Nc3c(C)cc(C)cc3C)ccc21,-,.,-,-,-
NC(=O)CSc1nnc(Cc2ccc3c(c2)OCO3)n1C1CCCCC1,-,-,-,-,-
CN(C)C(=O)CN(c1ccc2c(c1)OCO2)S(C)(=O)=O,-,-,-,-,-
O=C(COc1ccccc1)N1CCN(S(=O)(=O)c2ccc(Cl)cc2)CC1,-,-,-,-,-
CCOC(=O)C1CCCN(S(=O)(=O)c2cccc3cccnc23)C1 (stereo not drawn),-,-,80.7,-,4.5

# Compound activity as filed in PubChem BioAssay.
